Data taken from PubChem BioAssay.
Active and inactive are the calls of the source.

Tests used:
Albumin (Bos taurus) = Albumin (Bos taurus) (UniProt P02769); assay: compounds binding labelled BSA control protein – biochemical, small-molecule microarray, Alexa647 label, 635/667 nm fluorescence, artefact control for SMM control protein annotation, profiling panel (AID 1118); conditions: BSA-A647 binding, fluorescence 635 nm, higher = more signal;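 note: score merges 667 nm emission intensity and signal-to-noise per printed compound spot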
[1] = probe aXIP binding to arrayed compounds – biochemical, NeuroSMM set, 635/667 nm fluorescence, primary screen (AID 1119); conditions: small-molecule microarray, higher = more signal, called active from +8 up or from −8 down;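 note: probe is the protein aXip251-270 applied at 1 µg/mL to compound-printed slides; binding of probe to printed compounds measured as 667 nm fluorescence plus signal to noise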
[2] = probe aNOTCH3 binding on compound microarray – biochemical, small-molecule microarray, 635/667 nm fluorescence, primary screen (AID 1120); conditions: higher = more signal;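 note: probe is a biotin-tagged antibody raised against NOTCH3 rather than NOTCH3 protein; score merges spot fluorescence near 667 nm with spot signal to noise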
[3] = probe aNOTCH2 binding on compound microarray – biochemical, small-molecule microarray, 635/667 nm fluorescence, primary screen (AID 1121); conditions: higher = more signal;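 note: score merges feature fluorescence read at 667 nm with its signal to noise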
[4] = molecular target: Carbonic anhydrase 2 (Homo sapiens) (UniProt P00918); assay: compounds binding carbonic anhydrase 2 – biochemical, small-molecule microarray, Alexa647-labelled CAII, profiling panel (AID 1122); conditions: CAII-A647 binding fluorescence, higher = more signal
[5] = COS7 lysate on small-molecule microarray, probe aHis, 635 nm (AID 1123); conditions: COS7 cell lysate, fluorescence, higher = more signal;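 note: z-score combines 667nm fluorescence intensity with signal-to-noise per printed compound spot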
[6] = probe aLAP1 signal on lysate-treated microarray – cell lysate, small-molecule microarray, COS7 lysate, primary screen (AID 1124); conditions: probe aLAP1, fluorescence, higher = more signal;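 note: lysate comes from COS7 cells expressing LAP1 and is applied at 0.3 µg/mL; score merges spot fluorescence near 667 nm with signal-to-noise over triplicate slides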
Sam68 (KHDRBS1) = assay: compounds binding KHDRBS1 protein – biochemical, small-molecule microarray, 635 nm fluorescence, primary screen (AID 1125); conditions: higher = more signal;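 note: score merges 667 nm channel intensity with signal to noise over triplicate slides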
[7] = test system: Chordin-like protein 2 (CHRDL2); assay: compounds binding chordin-like 2 – biochemical, small-molecule microarray, 635 nm fluorescence, primary screen (AID 1126); conditions: fluorescence 635 nm, higher = more signal;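 note: printed compound slides probed with Chrdl2 protein at 4 µg/mL for 1 h at 4 C; score merges 667 nm emission intensity with signal to noise over three replicate slides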
[8] = molecular target: Concanavalin-A (Canavalia ensiformis) (UniProt P02866); assay: compounds binding concanavalin A lectin – biochemical, small-molecule microarray, Alexa647 label, 635 nm, artefact control for SMM control protein annotation, primary screen (AID 1127); conditions: ConA-A647 binding fluorescence, higher = more signal;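 note: z combines 667 nm emission intensity with signal-to-noise across three replicate slides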
[9] = compounds binding Alexa647 anti-His antibody – biochemical, small-molecule microarray, 635 nm fluorescence, artefact control for SMM control protein annotation, primary screen (AID 1128); conditions: higher = more signal;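 note: score merges feature fluorescence with signal-to-noise for each printed compound spot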
[10] = test system: Human papillomavirus type 1a E7 protein (residues 1-88); assay: HPV1a E7 small-molecule binders, primary screen, biochemical, small-molecule microarray, residues 1-88, 635 nm (AID 1129); conditions: small-molecule microarray binding, fluorescence 635 nm; higher = more signal
[11] = molecular target: Focal adhesion kinase 1 (Homo sapiens) (UniProt Q05397); assay: PTK2 protein binding on printed compound slides – biochemical, small-molecule microarray, 635/667 nm fluorescence, BSA, DTT, primary screen (AID 1130); conditions: 635 nm fluorescence, higher = more signal;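 note: composite of spot emission at 667 nm and signal to noise over triplicate slides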
[12] = test system: Fibrinogen (Alexa647-labelled); assay: Alexa647-fibrinogen binding to printed small molecules – biochemical, small-molecule microarray, 635/667 nm fluorescence, artefact control for SMM control-protein annotation, profiling panel (AID 1131); conditions: fibrinogen-A647 binding fluorescence, higher = more signal;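 note: z-score merges 667 nm fluorescence with per-spot signal-to-noise over triplicate slides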
[13] = molecular target: Follistatin (Homo sapiens) (UniProt P19883); assay: FST protein binding to printed compounds – biochemical, small-molecule microarray, 635/667 nm fluorescence, primary screen (AID 1132); conditions: 635 nm fluorescence, higher = more signal
[14] = molecular target: Fibroblast growth factor 2 (Homo sapiens) (UniProt P09038); assay: basic fibroblast growth factor binding to printed compounds – biochemical, small-molecule microarray, 635/667 nm fluorescence, primary screen (AID 1133); conditions: FGF2, fluorescence 635/667, higher = more signal
[15] = JC-1 mitochondrial potential readout, lung cancer cells – cell-based, A549, JC-1 fluorescence, basal, 24 h, 100 nL, profiling panel (AID 1138); conditions: higher = more signal;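 note: A549 lung adenocarcinoma cells under basal conditions with no added stimulus; test concentration not given here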
Lefty1 = Lefty1 protein binding to printed compounds – biochemical, small-molecule microarray, 635/667 nm fluorescence, primary screen (AID 1139); conditions: fluorescence 635/667, higher = more signal
[16] = test system: wheat germ agglutinin (Triticum aestivum), Alexa647-labelled; assay: Alexa647-WGA lectin binding to printed small molecules – biochemical, small-molecule microarray, 635/667 nm fluorescence, artefact control for SMM control-protein annotation, profiling panel (AID 1140); conditions: WGA-A647 binding, 635 nm fluorescence, higher = more signal;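 note: score merges 667 nm feature emission with signal to noise over triplicate slides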
[17] = molecular target: Luciferin 4-monooxygenase (Photinus pyralis) (UniProt P08659); assay: inhibition of purified Photinus pyralis luciferase – biochemical, luminescence, purified enzyme, 2006 set, primary screen (AID 1141); conditions: purified firefly luciferase, SteadyGlo luminescence, 30 min; higher = more signal, called active from +8 up or from −8 down;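 note: cell-free assay with purified firefly luciferase at 100 ng per well in PBS; test concentration not given here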
Luciferin 4-monooxygenase (Photinus pyralis), sequence (P08659 whole entry, looked up): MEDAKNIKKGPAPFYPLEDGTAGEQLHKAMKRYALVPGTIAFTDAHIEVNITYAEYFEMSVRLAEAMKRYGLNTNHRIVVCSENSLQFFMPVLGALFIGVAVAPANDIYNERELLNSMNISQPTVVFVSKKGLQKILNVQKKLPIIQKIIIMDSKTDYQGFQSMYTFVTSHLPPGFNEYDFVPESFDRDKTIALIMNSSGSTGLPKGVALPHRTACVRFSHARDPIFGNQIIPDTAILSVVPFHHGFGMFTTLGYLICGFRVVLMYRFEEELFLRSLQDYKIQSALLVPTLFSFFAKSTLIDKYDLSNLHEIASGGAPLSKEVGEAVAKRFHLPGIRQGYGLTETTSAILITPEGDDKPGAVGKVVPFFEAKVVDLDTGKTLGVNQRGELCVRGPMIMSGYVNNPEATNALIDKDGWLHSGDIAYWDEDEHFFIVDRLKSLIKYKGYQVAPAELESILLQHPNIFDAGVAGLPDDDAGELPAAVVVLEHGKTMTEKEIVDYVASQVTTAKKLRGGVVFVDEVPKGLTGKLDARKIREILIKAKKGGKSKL

Fibroblast growth factor 2 (Homo sapiens), sequence (P09038 whole entry, looked up): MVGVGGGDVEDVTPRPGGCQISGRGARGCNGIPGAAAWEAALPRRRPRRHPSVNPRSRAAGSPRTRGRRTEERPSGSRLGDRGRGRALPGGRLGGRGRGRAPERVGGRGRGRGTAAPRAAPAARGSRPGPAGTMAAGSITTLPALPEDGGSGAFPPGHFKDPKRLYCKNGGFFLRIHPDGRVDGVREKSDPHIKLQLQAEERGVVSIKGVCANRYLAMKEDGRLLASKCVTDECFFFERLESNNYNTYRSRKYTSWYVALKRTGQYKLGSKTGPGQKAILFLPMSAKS
Concanavalin-A (Canavalia ensiformis), sequence (P02866 whole entry, looked up): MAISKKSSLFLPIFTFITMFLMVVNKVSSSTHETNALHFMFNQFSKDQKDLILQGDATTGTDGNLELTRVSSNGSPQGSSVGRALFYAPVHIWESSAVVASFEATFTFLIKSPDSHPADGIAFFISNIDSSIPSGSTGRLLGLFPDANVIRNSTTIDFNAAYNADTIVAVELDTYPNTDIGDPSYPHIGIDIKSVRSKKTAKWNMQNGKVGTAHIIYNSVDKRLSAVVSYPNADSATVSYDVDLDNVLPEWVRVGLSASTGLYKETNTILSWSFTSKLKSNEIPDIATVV
Follistatin (Homo sapiens), sequence (P19883 whole entry, looked up): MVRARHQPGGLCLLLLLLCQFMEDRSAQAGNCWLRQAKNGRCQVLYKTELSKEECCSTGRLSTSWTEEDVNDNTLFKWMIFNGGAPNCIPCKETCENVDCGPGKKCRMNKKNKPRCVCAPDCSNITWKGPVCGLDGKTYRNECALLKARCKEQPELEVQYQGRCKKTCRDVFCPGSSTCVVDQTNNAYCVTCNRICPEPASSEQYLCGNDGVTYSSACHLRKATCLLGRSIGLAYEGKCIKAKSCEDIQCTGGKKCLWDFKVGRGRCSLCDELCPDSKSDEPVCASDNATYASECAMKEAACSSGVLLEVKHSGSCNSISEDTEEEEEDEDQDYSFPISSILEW
Albumin (Bos taurus), sequence (P02769 whole entry, looked up): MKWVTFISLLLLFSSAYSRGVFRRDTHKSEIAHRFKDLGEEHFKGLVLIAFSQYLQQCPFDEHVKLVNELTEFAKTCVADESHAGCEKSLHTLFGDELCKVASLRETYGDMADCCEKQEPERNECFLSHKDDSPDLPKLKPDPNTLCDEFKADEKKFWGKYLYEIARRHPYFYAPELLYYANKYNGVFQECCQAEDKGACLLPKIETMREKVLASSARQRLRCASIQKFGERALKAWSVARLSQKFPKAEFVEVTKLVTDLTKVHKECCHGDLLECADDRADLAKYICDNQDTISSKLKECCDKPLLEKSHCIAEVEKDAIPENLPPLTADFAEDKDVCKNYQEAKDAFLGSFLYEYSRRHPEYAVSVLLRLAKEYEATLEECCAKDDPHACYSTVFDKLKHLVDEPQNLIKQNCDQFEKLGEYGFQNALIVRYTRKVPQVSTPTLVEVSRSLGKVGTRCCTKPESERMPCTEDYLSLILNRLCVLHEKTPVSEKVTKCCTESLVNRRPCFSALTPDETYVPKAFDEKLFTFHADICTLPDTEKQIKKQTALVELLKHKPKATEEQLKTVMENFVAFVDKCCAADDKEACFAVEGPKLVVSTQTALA
Focal adhesion kinase 1 (Homo sapiens), sequence (Q05397 whole entry, looked up): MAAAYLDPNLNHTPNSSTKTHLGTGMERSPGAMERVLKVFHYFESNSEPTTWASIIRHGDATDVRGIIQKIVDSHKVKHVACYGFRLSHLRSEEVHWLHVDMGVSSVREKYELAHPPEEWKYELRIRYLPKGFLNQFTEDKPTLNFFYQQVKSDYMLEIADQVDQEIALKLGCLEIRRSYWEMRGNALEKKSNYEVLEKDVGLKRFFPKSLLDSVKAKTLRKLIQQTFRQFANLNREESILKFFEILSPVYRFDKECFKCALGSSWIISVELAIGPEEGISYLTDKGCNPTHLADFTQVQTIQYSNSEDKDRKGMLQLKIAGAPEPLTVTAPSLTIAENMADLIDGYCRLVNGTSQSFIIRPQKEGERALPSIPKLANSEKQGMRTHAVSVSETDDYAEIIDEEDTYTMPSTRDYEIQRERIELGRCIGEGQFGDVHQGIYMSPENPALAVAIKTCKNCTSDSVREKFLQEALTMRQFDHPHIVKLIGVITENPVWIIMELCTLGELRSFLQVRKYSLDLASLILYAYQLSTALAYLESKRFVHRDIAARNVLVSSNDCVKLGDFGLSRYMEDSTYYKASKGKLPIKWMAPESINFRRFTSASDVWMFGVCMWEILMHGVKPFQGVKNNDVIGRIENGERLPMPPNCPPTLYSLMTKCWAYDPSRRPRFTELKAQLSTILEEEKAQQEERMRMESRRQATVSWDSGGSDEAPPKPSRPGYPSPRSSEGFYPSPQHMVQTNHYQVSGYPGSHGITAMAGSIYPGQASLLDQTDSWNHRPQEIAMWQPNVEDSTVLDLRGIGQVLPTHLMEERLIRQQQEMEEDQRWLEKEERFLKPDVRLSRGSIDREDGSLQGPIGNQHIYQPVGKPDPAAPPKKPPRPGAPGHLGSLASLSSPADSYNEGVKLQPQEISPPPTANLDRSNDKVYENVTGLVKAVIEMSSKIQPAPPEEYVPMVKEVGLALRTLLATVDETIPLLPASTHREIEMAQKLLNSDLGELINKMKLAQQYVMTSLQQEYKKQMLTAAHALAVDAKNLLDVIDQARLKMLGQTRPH

| Compound | composite z-score (Albumin (Bos taurus)) | composite Z-score [1] | composite z-score [2] | composite z-score [3] | composite z-score [4] | composite z-score [5] | composite z-score [6] | composite z-score (Sam68 (KHDRBS1)) | composite z-score [7] | composite z-score [8] | composite z-score [9] | composite z-score [10] | composite z-score [11] | composite z-score [12] | composite z-score [13] | composite z-score [14] | z-score [15] | composite z-score (Lefty1) | composite z-score [16] | z-score [17] |
| --- | --- | --- | --- | --- | --- | --- | --- | --- | --- | --- | --- | --- | --- | --- | --- | --- | --- | --- | --- | --- |
| CO[C@H]1O[C@H](CO)[C@@H](OC(=O)Nc2ccc(Oc3ccccc3)cc2)[C@H](OC(=O)Nc2ccccc2-c2ccccc2)[C@H]1OC(=O)Nc1ccccc1-c1ccccc1 | 0.892 | -0.0478 (inactive) | 0.289 | -0.0519 | 0.442 | 2.68 | 1.26 | 1.31 | 0.203 | 1.18 | 2.31 | 1.24 | 1.62 | 0.98 | 0.95 | 0.938 | -1.28 | 0.62 | 1.38 | -1.02 (inactive) |
| COc1cc(CO)cc(I)c1O[C@H]1C=C(C(=O)NCCO)C[C@@H](NCCc2c[nH]c3ccccc23)[C@@H]1O | 0.544 | 0.256 (inactive) | 0.124 | -0.121 | 0.412 | 0.414 | 0.128 | 1.12 | 0.685 | 0.649 | 0.876 | 0.579 | -0.0981 | 0.824 | 0.792 | 0.243 | 0.898 | 0.28 | 1.21 | 0.47 (inactive) |
| CO[C@H]1COC(=O)CC=C[C@H](C)[C@@H](OC)COC(=O)CC=C[C@@H]1C | -0.683 | 0.142 (inactive) | -0.155 | -0.14 | -0.782 | -0.702 | -0.36 | -0.294 | 1.21 | -1.25 | 0.245 | -1.11 | -0.415 | -0.706 | 0.956 | 1.29 | 1.35 | 0.817 | -0.991 | -1.38 (inactive) |
| COc1ccc([Si](C)(C)[C@@H]2[C@@H](CCO)O[C@]3(C(=O)N(Cc4ccccc4)c4ccccc43)[C@H]2C)cc1 | 0.152 | 0.158 (inactive) | -0.113 | -0.125 | -0.0193 | 0.141 | 0.0521 | 0.555 | -0.0822 | 0.421 | 1.42 | 0.319 | 0.331 | -0.153 | 0.32 | 1.21 | -0.234 | 0.32 | -0.139 | -0.238 (inactive) |
| O=C(NCc1ccccc1)[C@@]1(CCS(=O)(=O)c2ccccc2)COC(c2ccc(OCCCO)cc2)=N1 | 0.514 | 0.294 (inactive) | 0.291 | 0.0539 | 0.808 | 3.01 | 0.72 | 1.3 | -0.696 | 1.17 | 3.16 | 1.26 | 0.79 | 0.869 | 0.354 | -0.376 | 0.959 | -0.278 | 1.49 | -1.42 (inactive) |
| CCCC=C(CCC)[C@@H](NS(=O)(=O)c1ccc(C(F)(F)F)cc1)c1ccc(-c2ccccc2)cc1 | 0.822 | -0.118 (inactive) | 0.305 | -0.0467 | 0.279 | 2.24 | 0.348 | 1.21 | -0.386 | 0.882 | 0.826 | 1.23 | 0.998 | 0.694 | 1.26 | -0.0729 | 1.89 | 0.565 | 1.2 | 2.63 (inactive) |
| O=C(NCC(O)CO)[C@]1(Cc2ccccc2)N=C(c2ccc(OCCCO)cc2)O[C@@H]1c1ccccc1 (stereo not given in full) | 0.974 | 0.749 (inactive) | 0.101 | 0.257 | 0.366 | 3.43 | 0.634 | 1.03 | -1.93 | 0.922 | 0.713 | 0.98 | 0.774 | 0.601 | 0.585 | -0.836 | 0.571 | -1.42 | 1.27 | -1.37 (inactive) |
| CCc1cccc(NC(=O)O[C@H]2[C@H](OC(=O)Nc3ccccc3)[C@@H](OC(=O)Nc3ccccc3)[C@@H](OC)O[C@@H]2CO)c1 | 0.819 | -0.477 (inactive) | 0.163 | -0.0527 | 0.806 | 2.69 | 0.421 | 1.29 | -0.061 | 1.14 | 0.51 | 1.29 | 0.497 | 0.978 | 1.4 | 0.786 | -1.47 | 0.937 | 0.966 | 0.846 (inactive) |
| O=C(CS)NCCCCCNC(=O)[C@H]1C[C@H]2C(=O)N[C@@H](Cc3ccccc3)C(=O)N2[C@H]1c1ccc(O)cc1 | 0.237 | -0.65 (inactive) | 0.114 | -0.0598 | 0.436 | 0.704 | 0.393 | 1.32 | 0.905 | 1.17 | 1.58 | 1.06 | 0.485 | 0.948 | 1.43 | 1.14 | -0.586 | 0.854 | 1.21 | -2.91 (inactive) |
| C=C(COC)/C(=C/C[C@@H](OC(C)=O)c1cccc(OCCO)c1)c1cc(C(=O)OC)ccc1OC | -0.458 | -0.574 (inactive) | -0.0729 | -0.125 | 0.402 | -0.194 | -0.315 | 0.539 | -0.458 | -0.937 | -1.25 | 0.0995 | -0.453 | -1.09 | 0.954 | 0.202 | 1.37 | 0.499 | -1.12 | -2.09 (inactive) |
| CO[C@H]1COC(=O)[C@@H](C)NC(=O)CC=C[C@@H](C)[C@H](OC)COC(=O)CC=C[C@@H]1C | -0.731 | 1.16 (inactive) | -0.0679 | -0.201 | -0.576 | -0.724 | -0.517 | 0.32 | 1.46 | -1.28 | -0.31 | -1.46 | 0.223 | -1.07 | 1.34 | 1.63 | 2.3 | 1.66 | -1.16 | -1.38 (inactive) |
